{"source": "PubChem BioAssay AID686978", "about": "(National Center for Advancing Translational Sciences (NCATS), 2013)", "note": "In all, about 420,000 compounds went through this assay and about 64,000 (15%) were called active. Another 27% or so got no clear call; they are omitted. Calls come from the whole dose curve; as a rule, active = well fitted inhibition curve with a large enough effect; inconclusive = small, poorly fitted or top-dose-only effect; inactive = flat fitted curve, though single readings scatter. Not all results are given here. % is set by controls: 0 for no effect and ±100 for the full control effect; potency is the fitted concentration of half-maximal effect."}
{"assay": "qHTS for Inhibitors of human tyrosyl-DNA phosphodiesterase 1 (TDP1): qHTS in cells in absence of CPT; note: nearly all actives have a fitted effect of over 55% in size", "settings": "DT40 Tdp1-/- hTDP1 cells, no CPT, ATP luminescence, 48 h; activity change, negative = growth inhibition: at 46.2 µM (top of the series)", "method_in_brief": "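Seeded 400 DT40-hTDP1 cells/well (vehicle DMSO, no 20 nM CPT); pinned compounds; ≥48 hr at 37 °C; CellTiter-Glo luminescence as viability measure.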"}
{"smiles": "COc1cc(NC(=O)CSC(=S)N2CCCC2)c(OC)cc1Cl", "Potency": "14.6 µM (active)"}
{"smiles": "Cc1nnc(SCC(=O)Nc2ncc3c(n2)CC(C)(C)CC3=O)s1", "activity change, negative = growth inhibition": "-14.6% (inactive)"}
{"smiles": "O=C(Cn1nnc(-c2ccc3c(c2)OCO3)n1)NCc1ccco1", "activity change, negative = growth inhibition": "-1.69% (inactive)"}
{"smiles": "COc1cc2c(cc1OC)CN(C(=O)c1cc(S(=O)(=O)N3CCCCC3)ccc1Cl)CC2", "Potency": "11.6 µM (active)"}
{"smiles": "Nc1nonc1-c1nc2ccccc2n1Cc1ccc(F)cc1", "Potency": "20.6 µM (active)"}
{"smiles": "CCS(=O)(=O)NCCc1ccc(OC)c(OC)c1", "activity change, negative = growth inhibition": "-19.1% (inactive)"}
{"smiles": "O=C(CNC(=O)c1ccccc1F)OCC(=O)c1c[nH]c2ccccc12", "activity change, negative = growth inhibition": "15% (inactive)"}
{"smiles": "O=c1c(-c2ccc(F)cc2)nc2cncnc2n1-c1ccccc1", "activity change, negative = growth inhibition": "-7.29% (inactive)"}
{"smiles": "Cc1cc(=O)n2nc(N3CCCC3C(=O)NCCCN3CC(C)CC(C)C3)sc2n1", "note": "(stereo not given)", "activity change, negative = growth inhibition": "-6.94% (inactive)"}
{"smiles": "COc1ccc(S(=O)(=O)N2CCOCC2)cc1NC(=O)COc1ccccc1", "activity change, negative = growth inhibition": "-24.6% (inactive)"}
{"smiles": "CC(C)C(=O)Nc1ccc2oc(=O)ccc2c1", "activity change, negative = growth inhibition": "9.1% (inactive)"}
{"smiles": "C[C@@H](C(=O)N1CCNCC1)n1cc(CCC(=O)O)nn1", "activity change, negative = growth inhibition": "-8.65% (inactive)"}
{"smiles": "O=C(Cc1ccc([N+](=O)[O-])cc1)Nc1ccc(C(=O)N2CCOCC2)cc1", "activity change, negative = growth inhibition": "-10.5% (inactive)"}
{"smiles": "O=C(NC1CCN(S(=O)(=O)c2ccc(F)cc2)CC1)c1ccccc1", "activity change, negative = growth inhibition": "6.91% (inactive)"}
{"smiles": "Cc1ccc(S(=O)(=O)NCCSC(C)(C)C)cc1", "activity change, negative = growth inhibition": "3.06% (inactive)"}
{"smiles": "CCOc1ccc(S(=O)(=O)N2CCN(C(=S)NCC3CCCO3)CC2)cc1", "note": "(stereo not given)", "activity change, negative = growth inhibition": "-17.7% (inactive)"}
{"smiles": "COc1ccc(C(C)=O)cc1CN1C(=O)NC2(CCCCC2C)C1=O", "note": "(stereo not given)", "activity change, negative = growth inhibition": "2.75% (inactive)"}
{"smiles": "O=C1c2ccccc2C(=O)N1CCc1nn[nH]n1", "activity change, negative = growth inhibition": "-5.45% (inactive)"}
{"smiles": "Cc1ccc2c(c1)nnc1nnc(SCC(=O)O)n12", "activity change, negative = growth inhibition": "-18% (inactive)"}
{"smiles": "C=CCOc1cccc(C2NC(=O)c3ccccc3O2)c1", "note": "(stereo not given)", "activity change, negative = growth inhibition": "-17.6% (inactive)"}
{"smiles": "CC(=O)Nc1ccc(S(=O)(=O)N2CCC(N(C)CCC(C)C)CC2)cc1", "activity change, negative = growth inhibition": "-14.4% (inactive)"}
{"smiles": "CCOc1ccc2nc(NCCNS(=O)(=O)c3ccccc3)c(C#N)cc2c1", "activity change, negative = growth inhibition": "-18.8% (inactive)"}
{"smiles": "Cc1cc(C)cc(NC(=O)CSc2nc(=O)n(CCN3CCOCC3)c3c2CCC3)c1", "activity change, negative = growth inhibition": "-14.7% (inactive)"}
{"smiles": "Cc1cccc(NC(=O)CSC(N)=O)c1C", "Potency": "18.4 µM (active)"}
{"smiles": "Cc1nc2ccc(C(=O)N(C)CC3CCCN(CCc4ccc(Cl)cc4)C3)cc2[nH]1", "note": "(stereo not given)", "activity change, negative = growth inhibition": "5.16% (inactive)"}
{"smiles": "Cc1cccc(-c2c(NC(=O)c3ccco3)oc3ccc(Cl)cc3c2=O)c1", "Potency": "25.9 µM (active)"}
{"smiles": "COC(=O)c1cc(NC(=O)CC2C(=O)NCCN2C(=O)c2ccc(F)cc2)cc(C(=O)OC)c1", "note": "(stereo not given)", "activity change, negative = growth inhibition": "0.411% (inactive)"}
{"smiles": "O=C(NCc1ccccc1)c1onc(CSc2ccncc2)c1C(=O)NCc1ccccc1", "activity change, negative = growth inhibition": "-12.6% (inactive)"}
{"smiles": "CCOc1cc(C(=O)Nc2ncccn2)cc(OCC)c1OCC", "activity change, negative = growth inhibition": "0.439% (inactive)"}
{"smiles": "CC/C=C/C(=O)N1CC2(CC(c3cccc(NC(=O)CC)c3)=NO2)C[C@H]1C(N)=O", "note": "(stereo not given in full)", "activity change, negative = growth inhibition": "-14.1% (inactive)"}
{"smiles": "COc1ccc(NS(=O)(=O)c2cccc(C(=O)NCCc3ccc(S(N)(=O)=O)cc3)c2)cc1", "activity change, negative = growth inhibition": "-13.7% (inactive)"}
{"smiles": "COc1ccc(S(=O)(=O)NCC(c2ccc(N(C)C)cc2)N2CCc3ccccc32)cc1OC", "note": "(stereo not given)", "activity change, negative = growth inhibition": "-27.6% (inactive)"}
{"smiles": "O=S1(=O)CC(N2CCN(CCO)CC2)CN1C1CCCC1", "note": "(stereo not given)", "activity change, negative = growth inhibition": "-2.44% (inactive)"}
{"smiles": "Cc1ccc(-n2ncc3c(N4CCC(C(N)=O)CC4)ncnc32)cc1", "activity change, negative = growth inhibition": "20.4% (inactive)"}
{"smiles": "CC(C)C(C(=O)NCc1ccco1)N(CC1CCCO1)C(=O)CNS(=O)(=O)c1ccc(F)cc1", "note": "(stereo not given)", "activity change, negative = growth inhibition": "-5.83% (inactive)"}
{"smiles": "CCOC(=O)N1CCC(NC(=O)Cn2cc3c(n2)CCCCC3)CC1", "activity change, negative = growth inhibition": "-11.3% (inactive)"}
{"smiles": "COc1ccc(N2CCN(CCNC(=O)c3nnc(Cc4c(F)cccc4Cl)o3)CC2)cc1", "activity change, negative = growth inhibition": "-19.9% (inactive)"}
{"smiles": "Cn1cnc([N+](=O)[O-])c1Sc1n[nH]c(N)n1", "activity change, negative = growth inhibition": "-15% (inactive)"}
{"smiles": "CC[C@@H](C)[C@@H](C(=O)N1CCN(C(=O)OC(C)(C)C)CC1)n1cc(CCC(=O)O)nn1", "activity change, negative = growth inhibition": "-0.0791% (inactive)"}
{"smiles": "CCOCCCNC(=O)C(NC(=O)c1ccc(=O)[nH]c1)c1ccc(Cl)cc1", "note": "(stereo not given)", "activity change, negative = growth inhibition": "-14.6% (inactive)"}
{"smiles": "COc1cc(NC(=O)c2cccs2)ccc1NC(=O)c1ccccc1Cl", "activity change, negative = growth inhibition": "-19.8% (inactive)"}
{"smiles": "Cc1ccc(NC(=O)COC(=O)CN2CCCCCC2=O)c(C)c1", "activity change, negative = growth inhibition": "-13.6% (inactive)"}
{"smiles": "Cc1ccc(S(=O)(=O)N2[C@@H](c3ccc(Br)cc3)C(C(=O)O)=C[C@H]2CC2CCCC2)cc1", "activity change, negative = growth inhibition": "-12.9% (inactive)"}
{"smiles": "COc1cc(Cl)c(C)cc1NC(=O)COC(=O)c1cc(SC)ccc1Cl", "activity change, negative = growth inhibition": "1.67% (inactive)"}
{"smiles": "CCn1c(SCC(=O)Nc2ccc(S(=O)(=O)Nc3onc(C)c3C)cc2)nnc1-c1ccccc1", "activity change, negative = growth inhibition": "4.75% (inactive)"}
{"smiles": "CSc1ccc(S(=O)(=O)NCC(=O)OCC(=O)NC2(C#N)CCCCC2)cc1[N+](=O)[O-]", "activity change, negative = growth inhibition": "-9.24% (inactive)"}
{"smiles": "CN1CCC(=NNC(=O)c2ccc(N(Cc3ccc(Cl)cc3)S(C)(=O)=O)cc2)CC1", "activity change, negative = growth inhibition": "-7.52% (inactive)"}
{"smiles": "Cc1csc2nc(COC(=O)c3ccc(NC(=O)COc4ccccc4F)cc3)cc(=O)n12", "Potency": "18.4 µM (active)"}
{"smiles": "Cc1nc2cc(NCc3cccs3)ccc2n1C", "activity change, negative = growth inhibition": "0.0187% (inactive)"}
{"smiles": "O=C1CC(c2ccccc2)C(=O)N2C(=O)CC(c3ccccc3)C(=O)N12", "note": "(stereo not given)", "activity change, negative = growth inhibition": "-3.36% (inactive)"}
{"smiles": "COc1ccc2c(c1OC)C(=O)OC2c1c(O)nc(SC)n(-c2ccccc2)c1=O", "note": "(stereo not given)", "activity change, negative = growth inhibition": "2.17% (inactive)"}
{"smiles": "COc1ccc(C(=O)Nc2sc(C)c(C)c2CN2CCOCC2)cc1", "Potency": "23.1 µM (active)"}
{"smiles": "O=C(O)C1CCN1C1CCCCC1", "note": "(stereo not given)", "activity change, negative = growth inhibition": "-3.77% (inactive)"}
{"smiles": "COc1ccc(Nc2cc(=O)oc3ccccc23)cc1", "Potency": "4.11 µM (active)"}
{"smiles": "Nc1ccc2c(c1)C(O)c1ccc(Cl)cc1-2", "note": "(stereo not given)", "activity change, negative = growth inhibition": "-1.47% (inactive)"}
{"smiles": "Cn1nnnc1SCC(=O)Nc1sccc1C(N)=O", "activity change, negative = growth inhibition": "-0.145% (inactive)"}
{"smiles": "O=C(N[C@@H](Cc1c[nH]c2ccccc12)C(=O)O)OCC1c2ccccc2-c2ccccc21", "activity change, negative = growth inhibition": "-25.3% (inactive)"}
{"smiles": "CC1(C)Cc2c(sc3nc(SCC(=O)NCc4ccccc4)n(-c4ccccc4)c(=O)c23)CS1", "activity change, negative = growth inhibition": "-5.28% (inactive)"}
{"smiles": "Cc1ccc(CN(C)Cc2cc(=O)oc3cc(C)c(Cl)cc23)cc1", "activity change, negative = growth inhibition": "0.563% (inactive)"}
{"smiles": "C#CCOCCOCCOCCNc1nc(N2CCN(C(=O)Cn3cc(CCCCN)nn3)CC2)nc(N2CCN(C(=O)[C@H](CCCCN)n3cc(CCC(=O)O)nn3)CC2)n1", "activity change, negative = growth inhibition": "1.14% (inactive)"}
{"smiles": "COc1ccc(OC)c(NC(=O)CSc2nc(N)c(-c3ccccc3)c(=O)[nH]2)c1", "activity change, negative = growth inhibition": "2.08% (inactive)"}
{"smiles": "CCN1/C(=C\\c2ccc3ccccc3[n+]2CC)Sc2cc(C)ccc21", "Potency": "0.184 µM (active)"}
{"smiles": "O=C(CSc1ncc(CO)n1Cc1ccc(F)cc1)NCc1ccco1", "activity change, negative = growth inhibition": "-26% (inactive)"}
{"smiles": "COCc1nc2ccccc2n1Cc1ccccc1Br", "Potency": "16.4 µM (active)"}
{"smiles": "O=C(NCc1ccncc1)c1ccc(NS(=O)(=O)c2cccc([N+](=O)[O-])c2)cc1", "activity change, negative = growth inhibition": "-6.11% (inactive)"}
{"smiles": "COc1ccc(/C(O)=C2/C(=O)C(=O)N(c3nc(C)c(C)s3)C2c2ccco2)cc1", "note": "(stereo not given)", "activity change, negative = growth inhibition": "-16.5% (inactive)"}
{"smiles": "Cc1ccc(C=O)cc1Cl", "activity change, negative = growth inhibition": "-19.2% (inactive)"}
{"smiles": "CN(C)C(=O)c1cccc(-c2cnc3c(NC=O)cc(-c4ccc(F)cc4)cn23)c1", "Potency": "6.51 µM (active)"}
{"smiles": "O=C1/C(=C\\c2ccc([N+](=O)[O-])cc2)CS(=O)(=O)C/C1=C/c1ccc([N+](=O)[O-])cc1", "Potency": "0.0231 µM (active)"}
{"smiles": "COc1cncc(-c2cnc3sc(NCCc4ccccn4)nn23)c1", "Potency": "13 µM (active)"}
